{
  "source": "PubChem BioAssay AID445",
  "about": "(National Center for Advancing Translational Sciences (NCATS), 2006)",
  "note": "The whole screen tested about 110,000 compounds, of which about 40 (0.04%) were called active. About 22% were inconclusive and are not listed. This excerpt belongs to a sample that is enriched for actives. Values without a mark were called inactive. Calls follow the shape of the dose curve; as a rule, active = well fitted curve in the direction sought with a large enough effect in the signal ratio (not every such curve was filed as active); inconclusive = small, poorly fitted or top-dose-only effect, or a change in a side signal; inactive = flat fitted curve, though single readings scatter; the % refers to the signal ratio.",
  "data": [
    {"assay": "IkB Signaling;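 also: 0% = basal untreated cells and 100% = reference inhibitor full response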", "conditions": "ABC-DLBCL IkBa-CBG/CBR dual luciferase ratio, 4 h; series mostly up to 57.1 µM; IkBa stabilization activation: at the top concentration", "description": "NIH Molecular Libraries Screening Centers Network [MLSCN]\nNIH Chemical Genomics Center [NCGC]\nNuclear factor kappa-B (NF-kappa-B) plays an important role in normal B cell development and survival. Diffuse large B cell lymphoma (DLBCL) is the most commonly observed type of non-Hodgkin's lymphoma. Gene expression analysis has identified an activated B cell-like subtype of DLBCL (ABC-DLBCL) which expresses known NF-kappa-B target genes. […] However, targets upstream of IKK have been largely unexplored and so nodes upstream of IKK in the NF-kappa-B pathway remain untested due to the lack of chemical probes.\nA cell-sensor assay for I-kappa-B-alpha stabilization was developed with NIH investigator Dr. R. Eric Davis in Dr. Louis M. Staudt's laboratory. The assay uses green (CBG68) and red (CBR) emitting beetle luciferases [Chroma-Glo(TM) developed by Promega Corp.] where the green luciferase is fused to I-kappa-B-alpha and the red luciferase is present in its native state. Both luciferase genes are stably present in the OCI-Ly3 human ABC DLBCL cell line, but their expression is under the control of tetracycline-inducible promoters. Following the addition of doxycycline to induce expression of the luciferases, the green luminescence in control cultures rises only slowly because the CBG fusion partner I-kappa-B-alpha is targeted by IKK activity for rapid degradation. In contrast, green luminescence rises rapidly in the presence of proteasome inhibitors or IKK inhibitors. The rise in red luminescence of CBR is not affected by proteasome or IKK inhibitors, and serves as normalization for cell number and nonspecific effects. Compounds were screened as a concentration-titration series that ranged from 57 uM to 0.7 nM.\nNCGC Assay Protocol Summary:\nCells were seeded in 1536-well plates at 5000 cells/3ul in IMDM medium containing 0.5% FBS, w/o phenol red, L-glutamine, 25 mM HEPES, 3 mg/ml sodium bicarbonate. After centrifugation for 1 min. at 1000 rpm, 23 nl of compounds or DMSO were delivered to each well using a pin tool. Then 1ul 80ng/ml doxycycline was dispensed into white solid 1536-well plates and the plates were incubated at 37C/5% C02 in a cell incubator for 4 hrs. Then 4 ul Chroma-Glo luminescent substrate mix (Promega) was added to each well. The plate was incubated at R.T. for 10-15 min. The plates were measured on a ViewLux plate reader for green luminescence (540/20 nm filter) and red luminescence (618/8 nm filter). The green and red luminescent signals were corrected for red and green luminescence filter overlap using previously determined filter calibration constants (determined using the procedure outlined in the Promega Technical Manual). The %Activity was determined from the ratio of corrected green/red luminescent values. Green luminescent and ratio %Activity was determined by normalizing to the difference in signal between basal cells (0% Activity) and cells incubated with 10 uM of the proteasome inhibitor MG-132 (100% Activity). Red luminescent %Activity was normalized to the difference between red luminesence in basal cells (0%Activity) and zero luminescence (-100% Activity).\nConcentration-response curves were fitted to the signals arising from the green luminescence (I-kappa-B-alpha-luciferase fusion; IkB-luc) and the red luminescence (unfused luciferase; luc) as well as the calculated ratio. The concentration-effect curves were then classified based on curve quality (r2), response magnitude and degree of measured activity. Compounds were then categorized based on their concentration-response curves for all three datasets (Ikb-luc, luc and ratio).\nKeywords: IKK, I-kappa-B, IkB, IkBa, cytotoxicity, luminescence, MLSMR, MLSCN, NIH Roadmap, qHTS, NCGC", "units": {"IkBa stabilization activation": "%"}, "values": [
      {"smiles": "CCn1c2c(c(=O)n3ncc(C(=O)N4CCN(c5ccccc5)CC4)c13)CN(Cc1ccc(OC)cc1)CC2", "IkBa stabilization activation": 1.86},
      {"smiles": "Cc1oc2c(c1C(=O)Nc1ccc(F)c(F)c1)C1=NCCN1C=N2", "IkBa stabilization activation": 0.228},
      {"smiles": "Cc1ccc(CNC(=O)CSC2=Nc3ccccc3C3=NC(C)C(=O)N23)cc1", "note": "(configuration not stated)", "IkBa stabilization activation": 0.839},
      {"smiles": "Cc1cccc(NC(=O)CSc2nc(-c3ccco3)cc(C(F)(F)F)n2)c1C", "IkBa stabilization activation": 1.98},
      {"smiles": "COc1ccc(NC(=O)C2CCCN(S(=O)(=O)c3cccc4nonc34)C2)cc1Cl", "note": "(configuration not stated)", "IkBa stabilization activation": 1.73},
      {"smiles": "COCCn1c(CCC(=O)Nc2cc(C)ccc2C)nc2cccnc21", "IkBa stabilization activation": 1.81},
      {"smiles": "Cc1cccc(NC(=O)CSc2nc3c(oc4ccccc43)c(=O)n2-c2ccc(F)cc2)c1", "IkBa stabilization activation": -0.455},
      {"smiles": "Fc1ccc(-n2ncc3c(Nc4ccc(Oc5ccccc5)cc4)ncnc32)cc1", "IkBa stabilization activation": -0.511},
      {"smiles": "Cc1cccc(Nc2cc(C)nc(-n3nc(C)cc3C)n2)c1", "IkBa stabilization activation": -1.06},
      {"smiles": "Cc1cc(C)cc(OCC(=O)Nc2c(C(=O)c3ccccc3)oc3ccccc23)c1", "IkBa stabilization activation": -1.32},
      {"smiles": "COc1ccc(N2CCN(C(=O)c3ccc4c(Cl)c5c(nc4c3)CCCC5)CC2)cc1", "IkBa stabilization activation": 0.102},
      {"smiles": "COc1ccc(NC(=O)C2CCN(c3ccc(Sc4ccc(C)cc4)nn3)CC2)c(OC)c1", "IkBa stabilization activation": 0.374},
      {"smiles": "CCc1ccccc1NC(=O)c1ccc2c(c1)CCN2S(C)(=O)=O", "IkBa stabilization activation": 1.19},
      {"smiles": "Cn1c(=O)c2c(ncn2CC(=O)Nc2cccc(C(F)(F)F)c2)n(C)c1=O", "IkBa stabilization activation": 6.05},
      {"smiles": "COC(=O)c1ccccc1NC(=O)c1cnn(-c2ccc(F)cc2)c1-n1cccc1", "IkBa stabilization activation": 27.9},
      {"smiles": "Cc1cccc(NC(=O)Cn2c(C(F)(F)F)nc3ccccc32)c1C", "IkBa stabilization activation": 2.61},
      {"smiles": "COc1ccc(-c2nc3c4ccccc4n(CC(=O)Nc4ccc(C(C)=O)cc4)c(=O)n3n2)cc1", "IkBa stabilization activation": -0.837},
      {"smiles": "COc1ccc(-c2nc3nc(C)cc(C)n3c2Nc2c(C)cccc2C)cc1", "IkBa stabilization activation": 4.16},
      {"smiles": "Cc1cc(C)c(NC(=O)Cn2c(SCC(=O)NCc3ccccc3)nc3ccccc32)c(C)c1", "IkBa stabilization activation": -0.55},
      {"smiles": "O=c1cc(CSc2ncn[nH]2)[nH]c2ccc(F)cc12", "IkBa stabilization activation": 0.491},
      {"smiles": "CCN(CC)CCNC(=O)CN1N=C(c2ccc(OC)cc2)CCC1=O", "IkBa stabilization activation": -1.9},
      {"smiles": "CCC1CCCCN1Cc1c(O)ccc2c(=O)c(Oc3ccccc3Cl)c(C(F)(F)F)oc12", "note": "(configuration not stated)", "IkBa stabilization activation": 6.03},
      {"smiles": "CCc1cccc(NC(=O)Cn2nc(CC)n3c(cc4cc(C)ccc43)c2=O)c1", "IkBa stabilization activation": 6.39},
      {"smiles": "COCC(C)NS(=O)(=O)c1ccc(N2CCCCS2(=O)=O)cc1", "note": "(configuration not stated)", "IkBa stabilization activation": -0.0651},
      {"smiles": "O=C(CCn1c(=O)c2ccccc2n(Cc2ccc(Cl)cc2)c1=O)NCc1ccc2c(c1)OCO2", "IkBa stabilization activation": -0.548},
      {"smiles": "CCOc1ccc(CCNC(=O)c2c(C)oc3ncn(C)c(=O)c23)cc1", "IkBa stabilization activation": -0.592},
      {"smiles": "Cc1ccc(NC(=O)Cn2nnc3sc4c(c3c2=O)CCC(C)C4)cc1", "note": "(configuration not stated)", "IkBa stabilization activation": -2.75},
      {"smiles": "Cc1ccc(CNS(=O)(=O)c2ccc(-c3cc(C(F)(F)F)on3)s2)cc1", "IkBa stabilization activation": -4.13},
      {"smiles": "CC(C)OCCCn1c(SCC(=O)c2ccccc2)nc2c(sc3ccccc32)c1=O", "IkBa stabilization activation": -0.853},
      {"smiles": "CCCNC(=O)c1ccc2c(c1)ncn2-c1ccc(C)cc1C", "IkBa stabilization activation": -5.53},
      {"smiles": "CCCCN(CC)CCCNC(=O)c1nn(C)c2c1CSc1ccccc1-2", "IkBa stabilization activation": 2.35},
      {"smiles": "Cc1ccc(C)c(N2C(=O)N(Cc3c(F)cccc3Cl)c3ccccc3S2(=O)=O)c1", "IkBa stabilization activation": 9.61},
      {"smiles": "COc1ccc(-c2nn(CC(=O)NC3CCCC3)c3c2cnc2ccc(F)cc23)cc1", "IkBa stabilization activation": -3.12},
      {"smiles": "Cc1ccc(C)c(NC(=O)C2CCCN(S(=O)(=O)c3cn(C)cn3)C2)c1", "note": "(configuration not stated)", "IkBa stabilization activation": 1.43},
      {"smiles": "Cc1ccc(Cl)cc1N1CCN(C(=O)c2cn(C)c3ccc(S(=O)(=O)N(C)C4CCCCC4)cc3c2=O)CC1", "IkBa stabilization activation": -0.507},
      {"smiles": "CCCC(=O)Nc1c(O)c2ccccc2[nH]c1=O", "IkBa stabilization activation": -0.355},
      {"smiles": "COc1cc(C)ccc1OCCSc1nc2ccc(NC(=O)c3ccc(C)cc3)cc2s1", "IkBa stabilization activation": 0.344},
      {"smiles": "Cc1ccc(NC2=C(c3ccc(C(F)(F)F)cc3)C(=O)c3ccccc32)cc1F", "IkBa stabilization activation": 6.11},
      {"smiles": "O=C(NCCc1ccccc1)C(=O)NCC(c1ccco1)S(=O)(=O)c1ccccc1", "note": "(configuration not stated)", "IkBa stabilization activation": -1.39},
      {"smiles": "Cc1cccc(-n2c(SCC(N)=O)nc3c(oc4ccccc43)c2=O)c1", "IkBa stabilization activation": -0.917},
      {"smiles": "Cc1cccc(CSc2ccc(-c3cccs3)nn2)c1", "IkBa stabilization activation": -2.49},
      {"smiles": "Cc1ccc(S(=O)(=O)c2nnn3c2nc(N2CCN(c4ccccc4F)CC2)c2cc(Cl)ccc23)cc1C", "IkBa stabilization activation": -1.33},
      {"smiles": "Cc1cc(OCC(=O)NCC2(N(C)C)CCCCC2)cc(C)c1Cl", "IkBa stabilization activation": 1.43},
      {"smiles": "Cc1cc2c(cc1S(=O)(=O)CCC(=O)Nc1ccc(OC(F)(F)F)cc1)OCC(=O)N2", "IkBa stabilization activation": 6.21},
      {"smiles": "CCCCC(=O)OC1=CN(Cc2ccccc2)S(=O)(=O)c2ccccc21", "IkBa stabilization activation": 1.1},
      {"smiles": "CCCOc1ccc(CNC(=O)C2CCN(c3nn4c(=O)cc(C)nc4s3)CC2)cc1", "IkBa stabilization activation": -0.122},
      {"smiles": "CCOC(=O)C1CCN(S(=O)(=O)c2ccc3c(c2)N(C)C(=O)CC(=O)N3C)CC1", "IkBa stabilization activation": 0.0845},
      {"smiles": "OCc1cnc(SCc2ccc(F)cc2)n1Cc1ccc(F)cc1", "IkBa stabilization activation": 1.24},
      {"smiles": "COc1ccc(CNc2nc(-c3ccccc3)nn2C(=O)c2ccccc2OC)cc1", "IkBa stabilization activation": 0.945},
      {"smiles": "O=C(Nc1cccc2cccnc12)c1cccc2c(Br)cccc12", "IkBa stabilization activation": -3.7},
      {"smiles": "CCOc1ccc(OCC)c(Nc2nc3ccccc3n3nnnc23)c1", "IkBa stabilization activation": 1.77},
      {"smiles": "CCOC(=O)c1sc(NC(=O)/C=C/c2ccc(C(C)C)cc2)c(C(=O)OCC)c1C", "IkBa stabilization activation": -4.34},
      {"smiles": "CCOc1ccc(-c2cc3nc(C4CCN(C(=O)OC(C)(C)C)CC4)c(C(=O)Nc4ccc(C(=O)OC)cc4)cn3n2)cc1", "IkBa stabilization activation": -0.305},
      {"smiles": "COc1cc(NC(=O)Cn2nc(-c3ccc(C)c(C)c3)ccc2=O)cc(OC)c1", "IkBa stabilization activation": -1.19},
      {"smiles": "CCN(CC)c1ccc(NC(=O)Cn2nc3c(cc2=O)CCCC3)c(C)c1", "IkBa stabilization activation": 2.3},
      {"smiles": "Cc1ccc(-c2cnc(C3CC3)o2)cc1S(=O)(=O)Nc1cccc(C)c1C", "IkBa stabilization activation": -1.63},
      {"smiles": "COc1cccc(CNC(=O)C2CCC(CNS(=O)(=O)c3cccs3)CC2)c1", "note": "(configuration not stated)", "IkBa stabilization activation": -3.86},
      {"smiles": "CCCNC(=O)CCn1nc(-c2ccccc2)c2ccccc2c1=O", "IkBa stabilization activation": 2.39},
      {"smiles": "Cc1ccc(Cl)cc1NC(=O)C(C)n1nnc2sc(-c3ccccc3)cc2c1=O", "note": "(configuration not stated)", "IkBa stabilization activation": -1.77},
      {"smiles": "CCCN(CCC)C(=O)C(Cc1ccccc1)NS(=O)(=O)c1ccc2c(c1)c(=O)n(C)c(=O)n2C", "note": "(configuration not stated)", "IkBa stabilization activation": 0.449},
      {"smiles": "Cc1cc(C)cc(NC(=O)c2cnc3sc(N4CCCC4)nn3c2=O)c1", "IkBa stabilization activation": -3.48},
      {"smiles": "CCOC(=O)c1cccc(NC(=O)Cn2cnc3nc4c(cc3c2=O)CCCC4)c1", "IkBa stabilization activation": 4.01}
    ]}
  ]
}
